PubChem BioAssay (Tox21)
“And” between values parts separate entries of the source, which are not always exact repeats. Equal values may be shown once. Records with an inconclusive call do not appear. Values without a mark were called inactive. The source made the active and inactive calls. The call rests on the fitted dose curve; in most records, active means well fitted cell-killing curve with a large enough effect in the repeat runs; inconclusive means weak or mixed curves; inactive means flat fitted curve, though single readings scatter.

experiment: qHTS assay to identify small molecule antagonists of the estrogen related receptor (ERR) signaling pathway from Tox21 library - cell viability counter screen (AID 1224834); settings: ERR reporter cells viability, CellTiter-Fluor, 17.5 h; series mostly up to 92.4 µM; viability change, negative = cytotoxic: at the top concentration; further: nearly all actives have a fitted effect of over 30% in size
Description: National Center for Advancing Translational Sciences [NCATS]
NIH Chemical Genomics Center [NCGC]
U.S. Environmental Protection Agency [EPA]
National Institutes of Environmental Health Sciences [NIEHS]
National Toxicology Program [NTP]
U.S. Food and Drug Administration [FDA]
Estrogen related receptors (ERRs), the first orphan nuclear receptors discovered, play an important role in the control of cellular energy metabolism. ERRs are required for high-energy production in response to the environmental challenges. ERR-alpha was also identified as an adverse marker for breast cancer progression; ERR-alpha-positive tumors have a poor prognosis. To screen and to identify environmental compounds that perturb the ERR signaling pathways could provide valuable information for potential therapeutic or preventive measures in the treatment of metabolic disease. To differentiate true ERR antagonists or agonist from cytotoxic substances, the assay is multiplexed with cell viability assay.
Tox21 Assay Protocol Summary:
The ERR cells were dispensed at 2,000 cells/5 ul/well in 1536-well white plates using a Multidrop dispenser. After the assay plates were incubated at a 37 C/5% CO2 incubator for 6 hours, 23 nL of compounds dissolved in DMSO, positive and negative controls or DMSO only was transferred to the assay plate by a pin tool. The plates were incubated at 37 C for 17.5 hours. 1 ul/well of CellTiter-Fluor reagent was added into the assay plates using a Flying Reagent Dispenser. After 30-minute incubation at 37 C/5% CO2, the fluorescence intensity in the plates was measured using a ViewLux plate reader.
On the % scale 0 is the no-effect control and ±100 the full control effect; potency means the concentration at half of the fitted maximal effect.

Row | Structure (SMILES) | viability change, negative = cytotoxic | Potency
1 | ClCCl | 1.55% | –
2 | Cc1cc(C(C)(C)C)c(O)c(C)c1Cn1c(=O)n(Cc2c(C)cc(C(C)(C)C)c(O)c2C)c(=O)n(Cc2c(C)cc(C(C)(C)C)c(O)c2C)c1=O | -6.09% | –
3 | C#CC1(O)CC[C@H]2[C@@H]3CCC4=CCCC[C@@H]4[C@H]3CC[C@@]21C (stereo not given in full) | – | 54.5 µM (active)
4 | Nc1nc(N)nc(-c2cc(Cl)ccc2Cl)n1 | 3.76% [at 42.5 µM] | –
5 | CN(C)C(=O)COC(=O)Cc1ccc(OC(=O)c2ccc(N=C(N)N)cc2)cc1 | 7.01% [at 42.5 µM] | –
6 | Cc1cc(-c2ccc(N=Nc3cc(S(=O)(=O)O)c4ccccc4c3N)c(C)c2)ccc1N=Nc1cc(S(=O)(=O)O)c2ccccc2c1N | -6.45% | –
7 | O=C(O)[C@H](O)[C@@H](O)[C@H](O[C@@H]1O[C@H](CO)[C@H](O)[C@H](O)[C@H]1O)[C@H](O)CO | -0.287% [at 42.5 µM] | –
8 | CCCCCCCCCCCCCC[N+](C)(C)Cc1ccccc1 | – | 62.1 µM (active) and 23.7 µM (active) and 22.4 mM (active)
9 | C=CC(=O)Nc1cc2c(Nc3ccc(F)c(Cl)c3)ncnc2cc1OCCCN1CCOCC1 | – | 23.7 µM (active)
10 | OCCN1CCN(CCCN2c3ccccc3Sc3ccc(C(F)(F)F)cc32)CC1 | – | 29.8 µM (active)
11 | CCCCC(CC)COC(=O)CCCCC(=O)OCc1ccccc1 (stereo not given) | 3.86% | –
12 | Cc1cc(C)c(/C=C2\C(=O)Nc3ccccc32)[nH]1 | -3.32% [at 42.5 µM] | –
13 | CCCCCCCC | 9.03% | –
14 | C[Si](Cl)(c1ccccc1)c1ccccc1 | -11.2% | –
15 | C=CC(C)(CCC=C(C)C)OC=O (stereo not given) | 3.67% | –
16 | CCCC[P+](C)(CCCC)CCCC | 1.07% | –
17 | Oc1c(I)cc(Cl)c2cccnc12 | – | 24.3 µM (active) and 26.6 µM (active)
18 | Cc1cc(C(C)(C)C)cc(C)c1CC1=NCCN1 | -0.942% [at 42.5 µM] | –
19 | CCC(C)[O-].CCC(C)[O-].CCOC(=O)/C=C(/C)[O-].[Al+3] | 0.164% | –
20 | Oc1ccccc1O | – | 43.8 µM (active)

Row | Structure (SMILES) | viability change, negative = cytotoxic | Potency
21 | Cc1cc(-n2nc3ccc(Cl)cc3n2)c(O)c(C(C)(C)C)c1 | 1.19% [at 42.5 µM] | –
22 | O=c1[nH]c2ccccc2n1CCCN1CCN(C(c2ccccc2)c2ccccc2)CC1 | – | 23.7 µM (active)
23 | CC(CCc1ccccc1)NCC(O)c1ccc(O)c(C(N)=O)c1 (stereo not given) | – | 27.3 µM (active)
24 | Cc1ccc(N/N=c2\c(=O)cc/c(=N\Nc3ccc(S(=O)(=O)O)cc3)c2=O)c(C)c1 | – | 30.6 µM (active)
25 | C=CCCC(=O)/C=C/C1C(C)=CCCC1(C)C (stereo not given) | 0.667% | –
26 | CCCC(=O)OCOC(=O)C1=C(C)NC(C)=C(C(=O)OC)C1c1cccc(Cl)c1Cl (stereo not given) | -11.6% [at 42.5 µM] | –
27 | Cc1ccc(-c2ccccc2)cc1 | -3.71% | –
28 | CC(C)CCOC(=O)/C=C/c1ccccc1 | 3.44% | –
29 | OC1CCC(C2CCCCC2)CC1 (stereo not given) | -2.32% | –
30 | O=S(=O)(O)c1ccccc1/C=C/c1ccc(-c2ccc(/C=C/c3ccccc3S(=O)(=O)O)cc2)cc1 | 2.45% | –
31 | CCCCOC(=O)CC | 2.76% | –
32 | O=C1CCc2ccc(OCCCCN3CCN(c4cccc(Cl)c4Cl)CC3)cc2N1 | – | 26.6 µM (active)
33 | C=CC(=O)OCCOC(=O)C=C | 0.532% | –
34 | O=C(O)c1ccc2cc(C(=O)O)ccc2c1 | 2.63% | –
35 | CC/C=C\CCCCCO | 2.68% | –
36 | Cc1cccc2cccnc12 | -2.7% | –
37 | CCC(COC(=O)CCS)(COC(=O)CCS)COC(=O)CCS | 0.476% | –
38 | C#Cc1ccc(-c2ccccc2F)cc1 | -0.888% [at 42.5 µM] | –
39 | COc1ccc(-c2coc3cc(O)ccc3c2=O)cc1 | -1.18% | –
40 | O=C(O)c1cc(N=Nc2ccc([N+](=O)[O-])cc2)ccc1O | – | 47.7 µM (active)
